Screening results: PubChem BioAssay, National Center for Advancing Translational Sciences (NCATS)
Sampled rows, rich in hits. Any-hit rate of the full collection: about 5.7%.
HT1080NT lethal: kills 2HG-producing HT-1080-NT fibrosarcoma cells. HT-1080-NT fibrosarcoma viability, CellTiter-Glo ATP luminescence, 48 h. Potency, µM (series often up to 46.1 µM), actives largely listed as cytotoxic. 360,000 tested, 1.6% active;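 note: NT is the 2HG producing partner of a matched IDH1 knockdown line; nearly all actives have a fitted effect of over 55% in size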
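Fibrosarcoma NT cells, 750 per well in 5% FBS RPMI, were exposed to compound for 48 hours. Viability: CellTiter-Glo luminescence.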
KB-V1 cytotox: KB-V1 MDR subline cytotoxicity; KB-V1 MDR cells viability, CellTiter-Glo, 72 h; Potency, µM (series often up to 46.1 µM), most hits filed as cytotoxic; 400,000 tested, 3.4% active; AID 1347076; note: nearly all actives have a fitted effect of over 60% in size
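Potencies derive from concentration-effect curves fitted to normalized luminescence (CellTiter-Glo) of KB-V1 cells treated for 72 h at 37 degrees C in phenol-red-free DMEM containing 10% FBS.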
HT1080 IDH1KD tx: kills HT-1080 cells with IDH1 knockdown; HT-1080 IDH1 knockdown viability, ATP luminescence, 48 h; Potency, µM (top dose mostly 46.1 µM), hits mostly cytotoxic; 360,000 tested, 2% active; AID 686971
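In this qHTS, HT-1080 cells depleted of IDH1 are exposed for 48 h at 37 °C to compound titrations. Toxicity is scored from CellTiter-Glo luminescence, with DMSO as full viability and medium alone as none.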
KB-3-1 cytotox: kills parental KB-3-1 adenocarcinoma cells | KB-3-1 viability, CellTiter-Glo ATP luminescence, 72 h | Potency, µM (series often up to 46.1 µM), usual class: cytotoxic | 400,000 tested, 1.4% active; note: nearly all actives have a fitted effect of over 60% in size
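Cells are dispensed, compounds pinned in, plates held at 37 °C for 72 h, then CellTiter-Glo is added and luminescence read after 10 minutes. Cell line: parental KB-3-1 in phenol-red-free DMEM, 10% FBS.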
Hits are given with their value; . = inactive; ? = inconclusive; / = not tested or not shown; [ ] = remark or other dose. Calls come from the whole dose curve; as a rule, active = well fitted curve in the direction sought with a large enough effect; inconclusive = small, poorly fitted or top-dose-only effect, or another doubt; inactive = no such curve, though single readings can be large; an effect the other way counts as inactive or inconclusive.

SMILES	HT1080NT lethal	KB-V1 cytotox	HT1080 IDH1KD tx	KB-3-1 cytotox
O=C(c1ccc2c(c1)N(Cc1ccc(F)cc1)C(=O)c1ccccc1S2(=O)=O)N1CCC(Cc2ccccc2)CC1	/	.	/	.
Cc1cc(C)nc(NN2C(=O)/C(=C/c3ccccc3)SC2=S)n1	.	.	.	.
COc1ccc(CNC(=O)Nc2nc(C(N)Cc3ccc(F)cc3)cs2)cc1 (configuration not stated)	?	.	13µM	?
CCCCc1c(-c2ccccc2F)ncn1CCc1ccccc1OC	?	15µM	?	?
Cc1ccccc1OC1C(=O)N(Cc2ccc3c(c2)OCO3)C1c1sccc1C (configuration not stated)	?	.	13µM	.
CCN(CC)Cc1ccc(NC(=O)c2sc3cc(Cl)ccc3c2Cl)cc1	7.3µM	?	23µM	?
CCOC(=O)C1=C(Nc2ccc(OC)cc2)C(N)=NC1=N	2.3µM	1.8µM	5.2µM	?
Cc1cccc(OCCn2c(SCC(=O)O)nc3ccccc32)c1	/	.	/	.
C[C@H](O)C#Cc1ccc2c(c1)O[C@@H](CN(C)Cc1ccc(-c3ccccc3)cc1)[C@H](C)CN([C@@H](C)CO)S2(=O)=O	?	?	21µM	?
COc1nc(Nc2ccc([N+](=O)[O-])cc2)nc(NC(C)C)n1	.	11.6µM	.	.
CCOc1ccc(C=Nc2ccc(/C=C/c3ccnc4ccccc34)cc2)cc1OCC	/	.	/	.
COc1cc(OC)cc(-c2nc3nc(C)c(CCC(=O)Nc4cc(C)cc(C)c4)c(C)n3n2)c1	/	.	/	.
CCOc1ccccc1NC(=O)C1=C(C)NC(=S)NC1c1cccs1 (configuration not stated)	.	13µM	.	.
O=C(CSc1ccc2ccccc2n1)N1CCC(c2noc3ccc(F)cc23)CC1	.	9.2µM	.	.
CCc1ccc2[nH]c3nc(N/N=C/c4ccc(O)cc4O)nnc3c2c1	?	.	5.2µM	?
COC(=O)c1ccc(NC(=O)c2nc(S(=O)(=O)Cc3ccccc3F)ncc2Cl)cc1	/	.	/	?
CCOC(=O)c1c(C)nc(C)c(C(=O)OCC)c1-c1ccc(OC)cc1	.	.	.	.
COc1cccc(CN(C)CC(=O)Nc2cccc(S(=O)(=O)N(C)c3ccccc3)c2)c1OC	.	2.59µM	.	?
CCOC(=O)CSc1nc(NCc2ccco2)c2ccccc2n1	.	.	.	.
Fc1ccc(Nc2nc(NCc3ccco3)c3ccccc3n2)cc1	?	18.4µM	.	?
O=C(Nc1ccc(CN2CCOCC2)cc1)c1ccc(-c2ccc(Br)cc2)o1	14µM	21µM	?	.
Cc1ccc(-c2csc3ncnc(NCCN4CCOCC4)c23)cc1	.	.	.	.
CCOC(=O)Cn1nnnc1C(C(C)C)N(Cc1cccs1)Cc1cc2cc(C)ccc2[nH]c1=O (configuration not stated)	.	11µM	.	?
Cc1ccccc1NC(=O)c1cc2c(-c3ccccc3)nn(-c3ccccc3)c2s1	/	.	/	.
CC(=O)NC(c1ccc(C)cc1)c1cc(Cl)c2cccnc2c1O (configuration not stated)	.	?	?	5.8µM
SMILES	HT1080NT lethal	KB-V1 cytotox	HT1080 IDH1KD tx	KB-3-1 cytotox
Nc1nc2ccccc2n1/N=C/c1ccc2c(c1)OCO2	.	?	.	.
COCCCNc1nc(N)c([N+](=O)[O-])c(Nc2cc(OC)ccc2OC)n1	.	.	.	.
C=CCC[C@@H](Cc1ccc(F)cc1)C(=O)OC[C@H](C)NC(=O)[C@@H](CC=C)CC(=O)N(CCO)Cc1ccccc1	.	.	.	.
Cc1cc(C)cc(N(CC(=O)NCCc2ccc(Cl)cc2)S(=O)(=O)c2c(C)noc2C)c1	/	.	/	.
COc1ccc(N2CCN(S(=O)(=O)c3ccc4oc(=O)c5ncn(C)c5c4c3)CC2)cc1	/	?	/	.
COc1ccc(CCNc2nc3c(c(=O)n(C)c(=O)n3C)n2C)cc1OC	.	15µM	.	.
Cn1c(=O)nc2n(Cc3ccccc3)c3cccc(Cl)c3cc-2c1=O	.	21µM	.	.
COc1ccc(N(C)S(=O)(=O)c2cccc(C(=O)N3CCN(c4cccc(C)c4C)CC3)c2)cc1	.	.	.	16.4µM
Cc1nn(CCCC(=O)NCCc2ccccc2)c(C)c1[N+](=O)[O-]	?	.	.	.
CC(C)c1noc(-c2ccccc2OCC(=O)Nc2cccc([N+](=O)[O-])c2)n1	/	.	/	.
CCC1CCCCN1c1nc(-c2ccncc2)nc2ccccc12 (configuration not stated)	18µM	?	?	?
Cc1ccccc1-n1c2nc(=O)[nH]c(=O)c-2cc2c(Cl)cccc21	/	.	/	.
CCC1CCCCN1C(=O)COc1cccc2c1CCN(C)C2=O (configuration not stated)	.	21µM	.	.
CCOc1ccc(NC(=O)c2cnn(-c3ccc(C)c(Cl)c3)c2C2CCNCC2)cc1	/	?	/	.
C=CCNc1nc(N)c(C(=C(C#N)C#N)c2ccc(Br)cc2)s1	.	18µM	?	?
O=C(CSC(=S)N1CCCC1)N(Cc1nnc(-c2ccccc2Cl)o1)C1CC1	.	4.6µM	.	.
COc1ccc(OCC(=O)Nc2ccccc2O)cc1	.	16µM	.	.
COc1ccc(-c2oc(=O)c3cc(OC)c(OC)cc3c2-c2ccc3c(c2)OCO3)cc1	.	.	.	.
COC(=O)N/N=C/c1ccc(-c2ccccc2Cl)o1	.	6.51µM	.	?
O=C1N(CCCN2C(=O)C3(OCCO3)c3ccccc32)c2ccccc2C12OCCO2	.	12µM	.	.
CC(=O)c1ccc(OCCCC(=O)Nc2cccc(S(=O)(=O)N(C)C)c2)cc1	.	13µM	.	?
Cc1c(Cl)c([N+](=O)[O-])nn1CCCC(=O)Nc1cccc(Cl)c1Cl	.	16µM	.	.
COc1ccc([C@H]2CN(c3ccccc3)C(=O)[C@@H]2CC(=O)Nc2ccccc2)cc1	.	?	.	.
COc1cccc(CN(C(=O)c2ccc(C(C)(C)C)cc2)C2CCS(=O)(=O)C2)c1 (configuration not stated)	/	.	/	.
CCC1=NN(C(=O)CCc2ccccc2O)C(O)(C(F)(F)F)C1 (configuration not stated)	.	.	.	.
SMILES	HT1080NT lethal	KB-V1 cytotox	HT1080 IDH1KD tx	KB-3-1 cytotox
O=C(CCS(=O)(=O)c1cc(Br)cc2c1N(C(=O)C1CC1)CC2)NCc1ccccc1Cl	/	.	/	.
COc1ccc(Nc2ncnc3sc(-c4ccccc4)cc23)cc1	.	21µM	.	?
COc1ccc(CNC(=O)C(c2ccncc2)N(C(=O)Cc2cccs2)c2ccccc2)cc1 (configuration not stated)	.	.	.	?
CN1CC(c2ccc(Cl)c(Cl)c2)[C@@]2(COc3ccccc3C2=O)[C@@]12C(=O)Nc1ccccc12 (some centres not stated)	.	9.2µM	.	?
COc1ccc(N2CCN(Cc3nc4ccsc4c(=O)[nH]3)CC2)cc1	.[9.24 µM]	.	.	.
CCn1nc(C)c2c(-c3ccccc3)cc(=O)n(C(C)C(=O)Nc3ccc(OC)c(OC)c3)c21 (configuration not stated)	/	.	/	.
Cc1cccc(N2CCN(C(=O)c3ccc(S(=O)(=O)N(C)c4ccccc4)cc3)CC2)c1C	?	23.1µM	7.31µM	?
CN1CCN(C(=O)CCNC(=O)Cn2ccc3ccccc3c2=O)CC1	.	.	.	.
